From PubChem
IL1B secr inh: inflammasome signaling inhibition, IL-1 beta readout; THP-1 LPS/ATP IL-1B secretion, AlphaLISA, 16 h; active compounds read low; hit rate 4.7% among 360,000; AID 743279; activity change, % at 57.5 µM; in the data active = activity change below about -50%; inconclusive = mostly about -30% to -49%; also: % is scaled to controls: 0 for no effect and ±100 for the full control effect
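Secreted IL-1B measured by AlphaLISA bead assay after 16 h compound exposure of THP-1 cells; compounds (final up to 57.5 uM) added 1 h before LPS (250 ng/mL) and ATP (1.25 mM) stimulation; lower signal means less secretion.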
TDP1 cell CPT: DT40-hTDP1 cell growth loss with CPT | Potency, µM (titrated, usually from 46.2 µM), inactives show at the highest dose activity change, negative = growth inhibition, usual class: inhibitors | chicken DT40 Tdp1-/-;hTDP1 cells + 20 nM CPT, ATP luminescence, 48 h | hit rate 12% among 420,000; also: potency is read from the fitted curve at half-maximal effect; % is scaled to controls: 0 for no effect and ±100 for the full control effect; nearly all actives have a fitted effect of over 55% in size
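Chicken DT40 Tdp1-/- cells complemented with human TDP1, 400 cells/well, exposed to compounds plus 20 nM camptothecin for at least 48 h at 37 C; viability read as ATP content by CellTiter-Glo luminescence.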
TDP1 cell noCPT: qHTS for Inhibitors of human tyrosyl-DNA phosphodiesterase 1 (TDP1): qHTS in cells in absence of CPT. DT40 Tdp1-/- hTDP1 cells, no CPT, ATP luminescence, 48 h. Potency, µM (highest dose often 46.2 µM), without a hit: at the highest dose activity change, negative = growth inhibition, usual class: inhibitors. hit rate 15% among 420,000. AID 686978, 2013; also: potency is read from the fitted curve at half-maximal effect; % is scaled to controls: 0 for no effect and ±100 for the full control effect; nearly all actives have a fitted effect of over 55% in size
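Chicken DT40 Tdp1-/- cells stably complemented with human TDP1 were seeded at 400 cells/well with DMSO in place of 20 nM camptothecin. After compound pinning, cells grew at least 48 hr at 37 °C; viability read by CellTiter-Glo luminescence.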
HepG2 viability: HepG2 cytotoxicity, counter-screen for TGF-b inhibitors; HepG2 CAGA-GFP viability, ATP luminescence, 18 h; Potency, µM (top dose mostly 46.1 µM), for the others: at the highest dose activity change, negative = cytotoxicity, actives largely listed as cytotoxic; hit rate 0.76% among 410,000; also: potency is read from the fitted curve at half-maximal effect
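HepG2 CAGA-GFP cells (1000/well, DMEM with 1% FBS) received compound, then TGF-beta at 500 pg/mL final, and were incubated 18 hours at 37 degrees C. Viability was read by CellTiter-Glo luminescence. Media-only wells were set as complete cell-killing and DMSO as no toxicity.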
TGFb SMAD3 inh: TGF-b pathway inhibition; AID 588855; hit rate 1.2% among 410,000; HepG2 CAGA-GFP TGF-b/SMAD3 reporter, GFP fluorescence, 18 h; TGF-beta stimulated, 500 pg/mL final; Potency, µM (highest dose often 46.1 µM), without a hit: at the top dose activity, negative = inhibition, usual class: inhibitors; also: potency is read from the fitted curve at half-maximal effect; % is scaled to controls: 0 for no effect and ±100 for the full control effect; nearly all actives have a fitted effect of over 65% in size
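First, reporter cells (HEPG2 CAGA-GFP) rested 2 h at 37 degrees C. Next, compounds were pinned in and TGF-beta added to 500 pg/mL final. After 18 h, GFP was imaged per cell and summed per well.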
TDP1 inh: inhibitors of human tyrosyl-DNA phosphodiesterase TDP1; Q9NUW8; recombinant TDP1, AlphaScreen DNA substrate cleavage; Potency, µM (highest dose often 130 µM), without a hit: at the highest dose activity change, negative = inhibition, actives largely listed as inhibitors; hit rate 0.28% among 350,000; also: potency is read from the fitted curve at half-maximal effect; % is scaled to controls: 0 for no effect and ±100 for the full control effect; nearly all actives have a fitted effect of over 40% in size
Target sequence (Q9NUW8 whole entry, looked up): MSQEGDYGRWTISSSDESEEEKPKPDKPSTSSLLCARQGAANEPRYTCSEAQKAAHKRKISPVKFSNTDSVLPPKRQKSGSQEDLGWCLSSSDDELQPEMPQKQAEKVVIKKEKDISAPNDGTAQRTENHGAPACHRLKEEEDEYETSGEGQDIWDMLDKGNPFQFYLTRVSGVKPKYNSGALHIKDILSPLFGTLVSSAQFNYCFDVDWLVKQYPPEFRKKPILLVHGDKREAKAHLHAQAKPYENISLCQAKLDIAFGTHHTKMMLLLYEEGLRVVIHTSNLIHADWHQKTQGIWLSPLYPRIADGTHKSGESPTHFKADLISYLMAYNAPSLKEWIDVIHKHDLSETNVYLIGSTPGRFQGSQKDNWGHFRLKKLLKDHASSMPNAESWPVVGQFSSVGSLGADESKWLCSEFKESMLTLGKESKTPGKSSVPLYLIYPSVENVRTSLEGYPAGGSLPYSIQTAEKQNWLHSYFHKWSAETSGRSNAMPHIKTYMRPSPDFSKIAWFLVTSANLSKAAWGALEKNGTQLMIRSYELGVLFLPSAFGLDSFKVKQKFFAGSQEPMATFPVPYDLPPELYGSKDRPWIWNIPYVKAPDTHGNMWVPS
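Here, a 5' biotin and 3' phosphotyrosine-FITC DNA oligonucleotide reports Tdp1 activity: intact substrate bridges AlphaScreen beads, while cleavage leaves a 3' phosphate and drops signal. All incubations at room temperature.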
* = called active by the depositor; ? = inconclusive; . = not tested or not shown; [ ] = remark or other dose. Compounds with a hit are over-represented: about 18% of the library has one in this group of screens. Unless noted, calls follow the shape of the dose curve; as a rule, active = well fitted curve in the direction sought with a large enough effect; inconclusive = small, poorly fitted or top-dose-only effect, or another doubt; inactive = no such curve, though single readings can be large; an effect the other way counts as inactive or inconclusive.

SMILES	IL1B secr inh	TDP1 cell CPT	TDP1 cell noCPT	HepG2 viability	TGFb SMAD3 inh	TDP1 inh
COc1ccc([N+](=O)[O-])c(S(=O)(=O)c2ccccc2)n1	-96*	0.58µM*	1.6µM*	14µM*	3.2µM*	10%
Brc1ccc(-c2nc3ccccn3c2Nc2ccc3c(c2)OCCO3)o1	.	26µM*	?	-14%	?	7%
O=S(=O)(c1ccccc1)N1CCC2(CCCN(Cc3cc(C(F)(F)F)cc(C(F)(F)F)c3)C2)CC1	.	-1%	?	.	.	.
COc1ccc2c(CNCc3ccc(C)o3)c(C(=O)O)n(Cc3ccccc3)c2c1	.	-27%	?	4%	0%	8%
O=C1CCCN1c1ccc(S(=O)(=O)NCCc2ccc(Cl)cc2)cc1	16	?	?	-23%	-2%	0%
CC[n+]1ccc(/C=C/c2c[nH]c3ccccc23)cc1	0	2.3µM*	2.1µM*	-23%	120%	.
CCOC(=O)c1cc(-c2ccc3c(c2)OCCO3)nc2c1c(C)nn2CCC#N	0	?	12µM*	-3%	-3%	-7%
COCCNc1nc2cc(-c3ccc(C)cc3)sc2c(=O)n1C	12	?	?	0%	-21%	.
COc1ccccc1C1CN=NC12CCCc1ccccc1C2=O (stereo not given)	-23	?	?	-3%	-13%	-2%
C[C@@H]1CN([C@H](C)CO)S(=O)(=O)c2ccc(C#Cc3ccccc3)cc2O[C@@H]1CN(C)C(=O)CN(C)C	-29	16µM*	26µM*	-51%	?	.
CCOc1ccc(S(=O)(=O)Nc2ccc3c(c2)CCCN3S(=O)(=O)c2ccc(C)cc2)cc1	.	?	18µM*	6%	-13%	-4%
COc1ccc2[nH]c3c(c2c1)CCN1C(=O)C(CC(=O)NCCc2ccccn2)C[C@H](C(=O)N2CCCCC2)[C@@]31C (stereo not given in full)	-26	-20%	-19%	5%	-19%	1%[56.1 µM]
Cc1c(C(=O)N(C)Cc2ccccc2)sc2nc(-c3ccc(F)cc3)cn12	.	?	?	-61%	13µM*	4%
Cc1ccc(C)c(NC(=O)c2ccccc2O)c1	6	8.2µM*	9.2µM*	-14%	?	6%
COC(=O)N/N=C(/c1ccccc1)C1CCCCC1	.	.	.	.	.	-5%
CCOC(=O)C(C(=O)OCC)C(c1ccccc1)N1CCN(c2ccccc2)CC1 (stereo not given)	-16	?	21µM*	11%	7%	.
CCOC(=O)C1CCN(C2=NC(=O)/C(=C/c3ccc(O)cc3)S2)CC1	28	?	7.3µM*	-10%	18%	.
CCOC(=O)C(=CNc1cc(C)ccc1[N+](=O)[O-])C(=O)OCC	-13	?	?	8%	14%	0%
COC(=O)c1cccc(NS(=O)(=O)c2ccc(OC)c(OC)c2)c1C	0	?	?	3%	?	2%
CCOC(=O)Cc1ccc(Nc2nc3cc(-c4ccccc4C)sc3c(=O)n2C)cc1	?	?	?	-17%	?	.
CCOC(=O)C1CCN(c2c(C(=O)c3ccccc3)cnc3ccc(CC)cc23)CC1	3	?	18µM*	-6%	13%	3%
O=C(COC(=O)c1cc(S(=O)(=O)N2CCCCC2)ccc1N1CCOCC1)c1ccc(Cl)cc1	0	?	?	14%	15%	2%
Cc1ccc(OCC(=O)N(Cc2nnc(-c3ccccc3Cl)o2)C2CC2)cc1C	-8	?	?	-17%	-23%	3%
